{
  "source": "PubChem BioAssay AID1347142",
  "about": "(National Center for Advancing Translational Sciences (NCATS), 2019)",
  "note": "Records with an inconclusive call do not appear. Where a call stands in place of a potency, no number is given. Calls of active or inactive are those of the source. The call rests on the fitted dose curve; in most records, active means well fitted inhibition curve with a large enough effect; inconclusive means small, poorly fitted or top-dose-only effect; inactive means no such curve, though single readings can be large or run the other way. Further: nearly all actives have a fitted effect of over 80% in size. Potency means the concentration at half of the fitted maximal effect.",
  "data": [
    {"biological_target": "N-terminal Xaa-Pro-Lys N-methyltransferase 1 (Homo sapiens) (UniProt Q9BV86)", "sequence (Q9BV86 whole entry, looked up)": "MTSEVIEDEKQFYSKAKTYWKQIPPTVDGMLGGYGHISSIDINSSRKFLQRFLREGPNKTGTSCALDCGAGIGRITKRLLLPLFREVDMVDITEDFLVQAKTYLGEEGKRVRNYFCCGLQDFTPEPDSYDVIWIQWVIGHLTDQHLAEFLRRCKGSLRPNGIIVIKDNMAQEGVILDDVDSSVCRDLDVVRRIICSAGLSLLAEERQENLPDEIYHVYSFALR", "assay": "qHTS Assay for Inhibitors of N-terminal methyltransferase 1 (NTMT1): ThioGlo3 Assay Confirmatory Screen, Round 1.", "conditions": "NTMT1 SAHH-coupled ThioGlo3 fluorescence, 30 min; series mostly up to 56.8 µM", "outline": "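Human NTMT1 at 125 nM was preincubated 1 min at room temperature with compounds at various concentrations or 1 uM RCC1-6 control. Substrate mix (100 uM SAM, 10 uM SAHH, 15 uM ThioGlo3) was added, and fluorescence (Ex 340/Em 450 nm) was read at start and after 30 min, normalized to background.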", "values": [
      {"smiles": "COc1cc2c(NC3CCN(C(C)C)CC3)nc(N3CCC(F)(F)CC3)nc2cc1OCCCN1CCCC1", "Potency": "24.1 µM (active)"},
      {"smiles": "CSc1nc(N)c2ncn([C@@H]3O[C@H](COP(=O)(O)OP(=O)(O)OP(=O)(O)O)[C@@H](O)[C@H]3O)c2n1", "Potency": "inactive"},
      {"smiles": "CNc1ncnc2c1ncn2[C@@H]1O[C@H](CO)[C@@H](O)[C@@H]1O", "Potency": "inactive"},
      {"smiles": "Nc1nc(Cl)nc2c1ncn2[C@@H]1O[C@H](COP(=O)(O)OP(=O)(O)OP(=O)(O)O)C(O)[C@H]1O", "note": "(stereo partly specified)", "Potency": "21.5 µM (active)"},
      {"smiles": "N#Cc1ccc(COC[C@H]2O[C@@H](n3c(NCc4ccc(Cl)c(Cl)c4)nc4c(N)ncnc43)[C@@H](O)[C@@H]2O)cc1", "Potency": "inactive"},
      {"smiles": "COc1cc2c(NC3CCN(C4CCCCC4)CC3)nc(N3CCCN(C)CC3)nc2cc1OCCOCCN(C)C", "Potency": "27.1 µM (active)"},
      {"smiles": "COc1cc2nc(N3CCCN(C)CC3)nc(NC3CCNCC3)c2cc1OC", "Potency": "21.5 µM (active)"},
      {"smiles": "COc1cc2nc(N3CCN(C)CC3)nc(NC3CCCCC3)c2cc1OC", "Potency": "27.1 µM (active)"},
      {"smiles": "Nc1ncnc2c1ncn2[C@@H]1O[C@H](COP(=O)(O)OP(=O)(O)O)[C@@H](O)[C@H]1O", "Potency": "inactive"},
      {"smiles": "COc1cc2c(NC3CCN(C(C)C)CC3)nc(N3CCCN(C)CC3)nc2cc1OCCCN1CCCC1", "Potency": "24.1 µM (active)"},
      {"smiles": "Nc1ncnc2c1ncn2C1CC(O)C(CO)O1", "note": "(stereo unspecified)", "Potency": "inactive"},
      {"smiles": "COc1cc2c(NC3CCN(C)CC3)nc(N3CCCN(C)CC3)nc2cc1OCCCCCN(C)C", "Potency": "24.1 µM (active)"},
      {"smiles": "Nc1ncnc2c1ncn2[C@H]1O[C@H](CO)[C@@H](O)[C@@H]1O", "Potency": "inactive"},
      {"smiles": "OC[C@H]1O[C@@H](n2cnc3c(Nc4ccccc4)ncnc32)[C@H](O)[C@@H]1O", "Potency": "inactive"},
      {"smiles": "Nc1ncnc2c1ncn2C1OC(COP(=O)(O)O)C(O)C1O", "note": "(stereo unspecified)", "Potency": "inactive"},
      {"smiles": "COc1cc2c(NC3CCN(CC4CCCCC4)CC3)nc(N3CCCN(C)CC3)nc2cc1OCCCN1CCCCC1", "Potency": "21.5 µM (active)"},
      {"smiles": "Nc1ncnc2c1ncn2[C@@H]1O[C@H](COP(=O)(O)OP(=O)(O)CP(=O)(O)O)[C@@H](O)[C@H]1O", "Potency": "inactive"},
      {"smiles": "C[S+](CCC(N)C(=O)O)CC1O[C@@H](n2cnc3c(N)ncnc32)C(O)C1O", "note": "(stereo partly specified)", "Potency": "inactive"},
      {"smiles": "NC(=S)c1ccc[n+]([C@@H]2O[C@@H](COP(=O)([O-])OP(=O)(O)OC[C@H]3O[C@@H](n4cnc5c(N)ncnc54)[C@H](OP(=O)(O)O)[C@@H]3O)C(O)C2O)c1", "note": "(stereo partly specified)", "Potency": "inactive"},
      {"smiles": "Nc1ncnc2c1[nH]c(=O)n2C1CC(O)C(CO)O1", "note": "(stereo unspecified)", "Potency": "inactive"},
      {"smiles": "Nc1ncnc2c1ncn2[C@@H]1O[C@H](CSCC[C@H](N)C(=O)O)[C@@H](O)[C@H]1O", "Potency": "inactive"},
      {"smiles": "CNC(=O)[C@H]1O[C@@H](n2cnc3c(N)ncnc32)[C@H](O)[C@@H]1O", "Potency": "inactive"},
      {"smiles": "Nc1ncnc2c1ncn2[C@@H]1O[C@H](CO)[C@@H](O)[C@H]1O", "Potency": "1.08 µM (active)"},
      {"smiles": "CCN1CCCN(c2nc(NC3CCN(C(C)C)CC3)c3cc(OC)c(OCCCN4CCCCC4)cc3n2)CC1", "Potency": "24.1 µM (active)"},
      {"smiles": "CNc1nc(N2CCN(C)CC2)nc2cc(OC)c(OC)cc12", "Potency": "24.1 µM (active)"},
      {"smiles": "COc1cc2c(NC3CCN(C)CC3)nc(N3CCCN(C)CC3)nc2cc1OCC1CCNCC1", "Potency": "24.1 µM (active)"},
      {"smiles": "COc1cc2c(NC3CCN(C)CC3)nc(N3CCCN(C)CC3)nc2cc1OCCCN1CCCCC1", "Potency": "24.1 µM (active)"},
      {"smiles": "COc1cc2nc(N3CCN(C)CC3)nc(N3CCOCC3)c2cc1OC", "Potency": "21.5 µM (active)"},
      {"smiles": "COC(=O)c1ccc2c(c1)nc(NC(=O)c1ccccc1)n2CCCc1ccccc1", "Potency": "inactive"},
      {"smiles": "COc1cc2c(NC3CCN(C(C)C)CC3)nc(N3CCCN(C(C)C)CC3)nc2cc1OCCOCCN(C)C", "Potency": "24.1 µM (active)"},
      {"smiles": "COc1cc2c(NC3CCN(CC4CCCCC4)CC3)nc(N3CCCCC3)nc2cc1OCCOCCN(C)C", "Potency": "24.1 µM (active)"},
      {"smiles": "Nc1nc(Nc2ccccc2)nc2c1ncn2[C@@H]1O[C@@H](CO)[C@H](O)[C@H]1O", "Potency": "inactive"},
      {"smiles": "CNCCCOc1cc2nc(N3CCCN(C)CC3)nc(NC3CCN(C)CC3)c2cc1OC", "Potency": "24.1 µM (active)"},
      {"smiles": "CC(C)(COP(=O)(O)OP(=O)(O)OC[C@H]1O[C@@H](n2cnc3c(N)ncnc32)[C@H](O)[C@@H]1OP(=O)(O)O)[C@H](O)C(=O)NCCC(=O)NCCS", "Potency": "inactive"},
      {"smiles": "CSc1nc(N)c2ncn([C@H]3O[C@H](COP(=O)(O)OP(=O)(O)O)[C@@H](O)[C@@H]3O)c2n1", "Potency": "inactive"},
      {"smiles": "O=c1[nH]cnc2c1ncn2C1O[C@H](CO)[C@@H](O)[C@H]1O", "note": "(stereo partly specified)", "Potency": "inactive"}
    ]}
  ]
}
